Article PMC4336329 (PLoS ONE, 2015)
About 2,200 (0.71%) of roughly 310,000 compounds showed an effect of 50% or more. The effect is printed as a negative number. Shown is part of a subset that was picked to be rich in strong results.

target: human ether-à-go-go-related gene (hERG) potassium channel (human, UniProt Q12809); experiment: primary screen, population patch clamp on CHO cells stably expressing hERG; higher = less effect of the substance
Sequence (Q12809 whole entry, looked up): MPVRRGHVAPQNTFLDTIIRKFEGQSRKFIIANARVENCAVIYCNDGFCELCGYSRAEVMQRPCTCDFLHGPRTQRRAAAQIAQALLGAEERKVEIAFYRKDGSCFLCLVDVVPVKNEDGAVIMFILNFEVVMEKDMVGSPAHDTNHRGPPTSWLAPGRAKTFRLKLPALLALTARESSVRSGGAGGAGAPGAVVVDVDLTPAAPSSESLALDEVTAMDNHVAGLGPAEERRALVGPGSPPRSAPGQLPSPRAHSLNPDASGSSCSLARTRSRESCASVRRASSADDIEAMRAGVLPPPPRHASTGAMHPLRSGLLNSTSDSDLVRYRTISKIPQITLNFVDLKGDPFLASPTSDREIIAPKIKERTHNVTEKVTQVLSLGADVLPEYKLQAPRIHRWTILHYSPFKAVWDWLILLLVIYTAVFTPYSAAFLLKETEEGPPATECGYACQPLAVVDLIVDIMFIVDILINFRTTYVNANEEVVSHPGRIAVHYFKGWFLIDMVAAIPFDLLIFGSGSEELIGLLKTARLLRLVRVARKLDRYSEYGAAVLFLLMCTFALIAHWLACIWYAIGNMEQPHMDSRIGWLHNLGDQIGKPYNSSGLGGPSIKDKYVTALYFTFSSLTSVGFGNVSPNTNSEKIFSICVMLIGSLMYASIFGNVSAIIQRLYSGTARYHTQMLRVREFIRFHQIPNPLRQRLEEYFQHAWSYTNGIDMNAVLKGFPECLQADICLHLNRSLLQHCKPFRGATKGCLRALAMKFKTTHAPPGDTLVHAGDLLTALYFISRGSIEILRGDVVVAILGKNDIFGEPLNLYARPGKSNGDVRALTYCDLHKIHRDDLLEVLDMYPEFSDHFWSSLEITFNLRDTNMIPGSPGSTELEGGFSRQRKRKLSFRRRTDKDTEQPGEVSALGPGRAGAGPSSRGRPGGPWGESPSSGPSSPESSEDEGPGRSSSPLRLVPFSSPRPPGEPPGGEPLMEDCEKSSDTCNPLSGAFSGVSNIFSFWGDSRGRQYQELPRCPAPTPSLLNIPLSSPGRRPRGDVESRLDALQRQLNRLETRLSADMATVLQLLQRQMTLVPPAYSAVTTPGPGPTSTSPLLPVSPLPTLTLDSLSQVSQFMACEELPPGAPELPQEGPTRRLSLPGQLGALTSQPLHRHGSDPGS

Point of comparison: CC(C)(C)c1ccc(CN2C(=O)c3ccccc3S2(=O)=O)cc1, “hERG current change (%, negative = inhibition) at 1uM” value 15.7%. Against it:
- CCOC(=O)C1CCN(S(=O)(=O)c2cc3c(cc2C)NC(=O)CO3)CC1 — lower, -13.1%
- CC(=O)NCCC(=O)Nc1sc2c(c1-c1nc3ccccc3[nH]1)CCCC2 — lower, 7.25%
- CC(C)(C)NCCOc1ccc2ccccc2c1 — lower, 14.6%
- O=C(O)c1cc2ccccc2cc1Nc1ccccc1 — lower, 6.84%
- CC(OC(=O)c1ccco1)C(=O)Nc1ccc(Cl)cn1 (stereo not shown) — lower, 5.93%
- CNC(=O)C1=C(C)Nc2nc3ccccc3n2C1c1ccc(F)cc1 (stereo not shown) — lower, 7.95%
- C/C(CC(=O)Nc1ccc(F)cc1)=N\NC(=O)Cc1csc(N)n1 — higher, 16.1%
- CCOC(=O)c1nc(Nc2ccc(C(=O)O)cc2)c2ccccc2n1.Cl — lower, 11.2%
- O=C(Nc1ccccc1)N(C1=NCCCCS1)c1cccc2ccccc12 — lower, 5.62%
- O=C(O)CC1SC(=O)N(CC(=O)c2ccccc2)C1=O (stereo not shown) — lower, 8.06%
- O=C(COC(=O)Cc1cccc(C(F)(F)F)c1)NC1CC1 — lower, 10.7%
- N#CCCn1cc(C(=O)Nc2ccc(C(=O)O)cc2)c(-c2ccc([N+](=O)[O-])cc2)n1 — higher, 16%
- N#CCCn1cc(C(=O)Nc2ccc(F)cc2)c(-c2ccc([N+](=O)[O-])cc2)n1 — lower, 6.48%
- N#CCCn1cc(C(=O)Nc2ccc([N+](=O)[O-])cc2)c(-c2ccccc2)n1 — lower, -67.8%
- O=C(OCC(=O)N1CCCC1)c1ccc(S(=O)(=O)Nc2ccccc2)cc1 — lower, -0.807%
- CN(CC(=O)Nc1cccc(F)c1)C(=O)c1ccccc1Sc1ccccc1C#N — lower, -8.06%
- CC(=O)c1cccc(NC(=O)C2CCCN(S(=O)(=O)c3ccccc3)C2)c1 (stereo not shown) — lower, 7.51%
- O=C(NCc1ccco1)C1CCCN(S(=O)(=O)c2cc(Cl)ccc2Cl)C1 (stereo not shown) — lower, 2.52%
- CN(C)c1ccc(/C=N/NC(=O)c2ccn(C)n2)cc1 — lower, 9.92%
- CC(NC(=O)c1cc(S(=O)(=O)N(C)C)ccc1Cl)c1ccc(-n2ccnc2)cc1 (stereo not shown) — lower, -55.3%
- CC(NC(=O)c1ccccc1Cl)c1ccc(-n2ccnc2)cc1 (stereo not shown) — lower, -1.53%
- CC(NC(=O)c1ccc(S(=O)(=O)N(C)C)cc1)c1ccc(-n2ccnc2)cc1 (stereo not shown) — lower, -40.5%
- COc1ccc(C(=O)CN2C(=O)NC(C)(c3ccccc3)C2=O)cc1OC (stereo not shown) — lower, 3.32%
- CCOC(=O)C1CCN(C(C)C(=O)c2c(C)[nH]c3cc(C)ccc23)CC1 (stereo not shown) — lower, -66.9%
- CCOC(=O)C1CCN(CC(=O)c2c(C)[nH]c3cc(C)ccc23)CC1 — lower, -26.8%
- CCOC(=O)C1CCN(C(C)C(=O)c2c[nH]c3ccccc23)CC1 (stereo not shown) — lower, -1.89%
- CCOC(=O)C1=C(C)NC(=S)N(C(C)=O)C1c1ccc(Cl)cc1 (stereo not shown) — lower, 9.38%
- O=C1OCCC1Sc1nc2ccccc2c(=O)n1Cc1ccc(F)cc1 (stereo not shown) — lower, -37.5%
- O=C1OCCC1Sc1nc2ccccc2c(=O)n1Cc1ccccc1 (stereo not shown) — lower, -64.6%
- Cc1ccc(Cn2c(SC3CCOC3=O)nc3ccccc3c2=O)cc1 (stereo not shown) — lower, -6.65%
- COc1ccc2nc3ccccc3nc2c1NC(=O)c1ccccc1Cl — lower, -1.38%
- O=C(NCc1ccccc1)c1cnsn1 — lower, 7.4%
- CC1(C)C(=O)C2(CCCCC2)C(=O)OC1C(=O)c1ccccc1 (stereo not shown) — lower, 6.81%
- O=C(COc1ccc2c3c(c(=O)oc2c1)CCCC3)N1C[C@H]2C[C@@H](C1)c1cccc(=O)n1C2 — lower, -6%
- COc1cnn(Cc2ccccc2)c(=O)c1SCc1ccccc1 — lower, -2%
- CCN1CCc2nc3ccccc3c(C(=O)Nc3ccc(F)cc3)c2C1 — lower, -81.6%
- O=C(NCc1ccc(F)cc1)c1c2c(nc3ccccc13)CCN(Cc1ccccc1)C2 — lower, 0.811%
- CCN1CCc2nc3ccccc3c(C(=O)Nc3ccc(NC(C)=O)cc3)c2C1 — lower, 12.4%
- CCOc1ccc(NC(=O)c2c3c(nc4ccccc24)CCC3)cc1 — lower, 10.9%
- Cc1ccc(NC(=O)c2c3c(nc4ccccc24)CCC3)cc1 — lower, 7.04%
- CCN1CCc2nc3ccccc3c(C(=O)Nc3ccc(C#N)cc3)c2C1 — lower, -65.8%
- Cc1ccc(Oc2nc(C(F)(F)F)nc3ccccc23)cc1 — lower, 6.66%
- CC(C)(C)OC(=O)N/N=C\c1ccc(OC(=O)c2cccs2)cc1 — lower, 9.49%
- COc1ccc(-c2n[nH]c(=S)n2-c2ccc(Br)cc2)cc1OC — higher, 16.7%
- O=C(COC(=O)CCS(=O)(=O)c1ccccc1)Nc1ccccc1 — lower, 0.18%
- O=C(COC(=O)c1cc[n+]([O-])cc1)Nc1cc([N+](=O)[O-])ccc1Cl — lower, 13.7%
- O=C(NCC(c1ccco1)N1CCc2ccccc2C1)c1ccc([N+](=O)[O-])cc1 (stereo not shown) — lower, -7.15%
- O=C(C[n+]1cccc(C(=O)Nc2ccccc2)c1)c1ccc([N+](=O)[O-])cc1.[Br-] — lower, -61%
- Cc1ccc(C(=O)C[n+]2cccc3ccccc32)cc1.[Br-] — lower, 7.24%
- O=C(C[n+]1cccc2ccccc21)c1ccc([N+](=O)[O-])cc1.[Br-] — lower, -53.8%
- O=C(C[n+]1cccc2ccccc21)c1ccccc1.[Br-] — lower, 8.9%
- O=C(Nc1ccccc1)c1ccc[n+](Cc2ccc([N+](=O)[O-])cc2)c1.[Br-] — lower, 5.28%
- O=C(C[n+]1cccc(NC(=O)c2ccccc2)c1)c1cccc([N+](=O)[O-])c1.[Br-] — lower, -39.6%
- COc1ccc(CC(=O)NNS(=O)(=O)c2ccc([N+](=O)[O-])cc2)cc1OC — higher, 16%
